An excerpt weighted towards active compounds, which were near 20% of everything screened.
Shiga inhibitor: A qHTS for Small Molecule Inhibitors of Shiga Toxin. Vero cells, Shiga toxin protein synthesis inhibition reporter. hit rate 9.2% among 290,000. inhibition, % at 38.7 µM; in the data active = inhibition mostly above about 28%, no sharp cut-off; inactive = mostly below about 43%; also: 0% is about no effect
HCMV inh: qHTS Assay for inhibitors of the human cytomegalovirus (HCMV) | activity change, negative = inhibition, % at 57.5 µM | hit rate 4.5% among 410,000 | HFF cells, HCMV-luciferase reporter, 72 h; hits give low values; in the data active = activity change below about -60%; inconclusive = no clear call, values can overlap the other calls; inactive = above about -39%; also: % is scaled to controls: 0 for no effect and ±100 for the full control effect
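Luciferase read-out from HCMV-luciferase-infected HFFs (MOI 1 PFU/cell) 72 h post infection at 37C; compounds added after 16 h cell attachment; activity normalized between buffer-only basal and Salinomycin (10uM) inhibitor controls.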
Cycloheximide cs: Cycloheximide Counterscreen for Small Molecule Inhibitors of Shiga Toxin. hit rate 12% among 300,000. cell reporter, cycloheximide protein synthesis inhibition counterscreen. max response, %; in the data active = max response mostly above about 13%, no sharp cut-off; inactive = mostly below about 14%; also: read at 38.3 µM for the half of the compounds with a filed dose; 0% is about no effect
Pf growth 48h: Primary qHTS for delayed death inhibitors of the malarial parasite plastid, 48 hour incubation | P. falciparum luciferase growth in erythrocytes, 48 h | Potency, µM (series often up to 28.7 µM), for the others: at the top dose activity change, negative = inhibition, hits mostly inhibitors | hit rate 5.9% among 310,000 | AID 504832, 2011; also: potency is read from the fitted curve at half-maximal effect; % is scaled to controls: 0 for no effect and ±100 for the full control effect
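Luminescence readout; reporter = integrated firefly luciferase in P. falciparum. RBC culture at 2% hematocrit, 0.1% parasitemia final, 37 C/5% CO2; decreased signal taken as growth inhibition.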
Pf growth 96h: Primary qHTS for delayed death inhibitors of the malarial parasite plastid, 96 hour incubation. hit rate 6.9% among 320,000. P. falciparum luciferase reporter growth, 96 h. Potency, µM (top dose mostly 28.7 µM), for the others: at the top dose activity change, negative = inhibition, most hits filed as inhibitors; also: potency is read from the fitted curve at half-maximal effect; % is scaled to controls: 0 for no effect and ±100 for the full control effect
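Plates of compound plus infected erythrocytes (2% hematocrit, 0.05% parasitemia final) incubate 96 hours, 37 C, 5% CO2. Detection reagent added; reduced luminescence from the parasites' luciferase reporter flags inhibition.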
* marks the source's active call; other numbers are inactive results; ? = inconclusive; / = no result shown; + = active, no number. Unless noted, calls follow the shape of the dose curve; as a rule, active = well fitted inhibition curve with a large enough effect; inconclusive = small, poorly fitted or top-dose-only effect, or another doubt; inactive = no such curve, though single readings can be large or run the other way.

SMILES	Shiga inhibitor	HCMV inh	Cycloheximide cs	Pf growth 48h	Pf growth 96h
COc1ccccc1N1CCN(c2nc(C)cc(C)c2C#N)CC1	3.1	-28.4	-0.6	3.5%	8.28µM*
CCc1ccc(CNC(=O)Cn2nc(-c3ccc(C)cc3)ccc2=O)cc1	17.4	18.8	-0.5	3.4%	43.5%
O=C(NCc1c(-n2cccc2)sc2c1CCCC2)Nc1cccc(C(F)(F)F)c1	/	-73.0*	/	/	/
CNC(=S)c1cc(C(C)(C)C)c(O)c(C(C)(C)C)c1	2.9	24.6	-1.5	?	?
CN1C(=O)C2(c3ccccc31)N(C)CC(c1ccccc1)C21SC(=S)N(Cc2ccco2)C1=O (centres undefined)	-7.9	-62.0*	0.7	1.31µM*	14.7µM*
O=C(NCc1ccco1)C12CN(Cc3ccccc3)CC1C(c1cccc([N+](=O)[O-])c1)=NO2 (centres undefined)	-10.0	10.9	-4.8	?	?
c1ccc(CNc2nc(NCc3ccccc3)c3ccccc3n2)cc1	-19.7	/	-6.6	1.17µM*	0.738µM*
Cc1cccc(C)c1N=CN1c2ccccc2-n2cccc2C1CCc1ccccc1 (centres undefined)	/	3.9	/	/	/
Cc1ccc(CCNc2ccc3ccccc3c2)cn1	/	-63.0*	/	/	/
C/C(=N\NC(=O)C1CC1)c1cccs1	4.7	67.7	-2.8	5.5%	-21.5%
COc1ccc2[nH]c(C)cc(=O)c2c1	30.0	-12.8	-0.6	-17.6%	-29.5%
O=C(c1cn(Cc2ccccc2)nc1-c1ccc(Cl)cc1)N1CCN(c2ccccn2)CC1	/	0.0	/	13.1µM*	9.28µM*
CC(=O)Nc1ccc(NC(=O)CNC(=O)c2cccc(C)c2)cc1	-8.5	-9.9	6.8	29.1%	36.9%
COc1ccc(-c2oc3ncn4nc(-c5ccccc5O)nc4c3c2-c2ccc(OC)cc2)cc1	/	12.2	/	/	/
COc1cccc(C(=O)Nc2nnc(-c3cccs3)s2)c1	89.3*	19.8	24.5*	/	?
CCCOc1cccc(-c2cc(C(=O)N/N=C/c3ccccn3)c3ccccc3n2)c1	42.2*	-113.1*	21.1*	11.7µM*	9.28µM*
COc1ccc2[nH]c(=O)c(CN(Cc3ccc(C)cc3)Cc3nnnn3CC3CCCO3)cc2c1 (centres undefined)	40.1*	3.3	40.3*	?	8.28µM*
CCCN(CCC)C(=O)Cn1ccc(=N)c2ccccc21	-12.9	10.4	-3.5	1.65µM*	/
CCOCCCNC(=O)C1CCC(CNS(=O)(=O)c2cccc3nsnc23)CC1 (centres undefined)	8.7	-4.5	-2.2	2.5%	3.7µM*
Cc1ccc(-n2c(C)cc(C=C3C(=O)N(C)C(=O)N(C)C3=O)c2C)cc1	/	22.5	/	/	/
COC(=O)c1ccc(C(=O)Nc2ccc(F)cc2)cc1	/	20.7	/	66.6%	146.5%
FC(F)(F)c1cccc(NC(=S)NC(c2ccccc2)c2ccccc2)c1	-9.9	-39.7	-3.7	3.7µM*	2.62µM*
Cc1ccc(S(=O)(=O)Nc2ccccc2C(=O)N2CCOCC2)cc1	17.3	2.3	-2.5	6.5%	24.5%
CCn1cc(Br)c(C(=O)Nc2cccc(SC)c2)n1	+	55.3	32.4*	87.1%	9.2%
C[C@H]1CN([C@@H](C)CO)C(=O)CCCn2nncc2CO[C@@H]1CN(C)Cc1cccc2c1OCCCO2	/	3.8	/	/	/
SMILES	Shiga inhibitor	HCMV inh	Cycloheximide cs	Pf growth 48h	Pf growth 96h
N#Cc1nc(COc2ccc(F)cc2)oc1N1CCCCC1	64.9	9.8	27.2*	-22.7%	-0.8%
CCn1c2ccccc2c2nnc(SCC(=O)N3CC(C)OC(C)C3)nc21 (centres undefined)	2.4	-1.6	3.4	/	-2.7%
COc1ccc(CN(C)C(=O)c2cccc(S(=O)(=O)N3CCN(c4ccccc4)CC3)c2)c(OC)c1OC	/	-69.8*	/	?	?
COCCN(CCOC)S(=O)(=O)c1ccc(C(=O)Nc2sc3c(c2C(N)=O)CCCCC3)cc1	63.5*	-16.9	32.7*	73.5%	211.6%
COc1ccc2cc(C(=O)C3CCCN(C(=O)C4=NN(C)C(=O)CC4)C3)ccc2c1 (centres undefined)	2.5	-26.6	20.5*	0.4%	5.22µM*
CC(CCc1ccccc1)NC(=O)CN1C(=O)NC2(CCCCC2C)C1=O (centres undefined)	/	-7.0	/	-19.8%	-14.3%
COc1cc(NC(=O)Cc2nn(C)c(=O)c3ccccc23)cc(OC)c1	-1.7	-87.7*	0.2	?	207.3%
CCN(CC)CCN1C(=O)c2oc3ccccc3c(=O)c2C1c1ccc(F)cc1 (centres undefined)	-11.2	54.7	11.8	2.94µM*	9.28µM*
Cc1ccc(-c2nnc3ccccc3c2C(=O)Nc2ccccc2F)cc1	/	0.0	/	/	/
CCOC(=O)c1cccc(NC(=O)CCc2c(C)nn(-c3ccc(N4CCCCC4)nn3)c2C)c1	/	-8.7	/	/	/
C/C(=N\NC(=O)c1nnn(-c2nonc2N)c1C(C)C)c1ccc2ccccc2c1	17.8	-23.9	9.4	38.7%	62.9%
CNS(=O)(=O)c1cn(CC(=O)Nc2ccc(C)cc2C)cc1S(=O)(=O)NC	/	0.0	/	/	/
Cc1ccn2c(c1)nc(=S)n2C(=O)c1ccco1	74.2*	/	39.4*	148.8%	23.2%
Cc1nc2ccn(Cc3ccco3)c(=O)c2cc1C(=O)NCc1ccc(F)cc1	/	5.4	/	/	/
CCCc1ccc(C(=O)N2CCN(c3ccccc3OCC)CC2)cc1	-1.0	-0.7	0.9	?	-1.8%
Cc1cccc(NC(=O)c2ccc(NCCO)c([N+](=O)[O-])c2)n1	53.0*	0.0	29.5*	75.7%	183.6%
Cc1cccc(NC(=O)c2cc(S(=O)(=O)c3ccccc3)ccc2Cl)c1	-7.9	-106.8*	-3.1	/	-83.3%
O=C(NCc1ccccc1)C12CN(Cc3ccccc3)CC1C(c1ccc([N+](=O)[O-])cc1)=NO2 (centres undefined)	-5.5	12.7	-3.4	11.7µM*	?
NC(=O)C1CCCN(C(=S)Nc2cccc3ccccc23)C1 (centres undefined)	-9.3	6.0	-8.3	3.4%	13.1µM*
COC(=O)C1=C(C)N(Cc2ccccc2)C(=NCCc2cccnc2)N[C@H]1c1ccccc1	1.0	/	-2.9	?	14.7µM*
COc1ccc(C(=O)NCc2csc(-c3cccs3)n2)cc1	13.4	-37.7	1.3	28.2%	34.0%
CC(=O)c1c(C)[nH]c(C(=O)OCC(=O)N2CCN(S(=O)(=O)c3ccc(C)cc3C)CC2)c1C	-12.7	29.8	-4.6	/	8.28µM*
O=C(NCc1cccnc1)Nc1cccc(C(F)(F)F)c1	13.3	-69.6*	-2.6	-21.1%	1.47µM*
Cc1cc(N2CCN(C)CC2)n2nc(-c3ccc(Cl)cc3)nc2n1	-1.8	56.2	-0.5	?	-11.7%
COc1ccc2nc(NC(=O)CCN3C(=O)c4ccccc4C3=O)sc2c1	14.4	-12.9	10.6	10.6%	0.4%
COc1cccc(NC(=O)C(=O)c2cn(CC(=O)N3CCCC3)c3ccccc23)c1	29.1*	48.6	16.7*	3.9%	10.4µM*
CN(CC(=O)N1CCCCCC1)S(=O)(=O)c1ccccc1	68.5*	85.9	34.5*	63.6%	?
N#C/C(=C\c1cn(Cc2ccccc2)c2ccccc12)C(=O)NCc1ccco1	34.6	-34.3	28.9*	?	?
O=C(CSc1nnc(CNC(=O)c2ccc(F)cc2)o1)NCc1ccc2c(c1)OCO2	-14.8	30.0	5.6	8.7%	-0.1%

High-throughput results deposited in PubChem by National Center for Advancing Translational Sciences (NCATS).
